Avidin bead fluor: green autofluorescence of compounds with avidin beads – biophysical, 488/530 nm, flow cytometry, artefact control, profiling panel; compound fluorescence 488/530 nm; stronger effect = higher value; fluorescence (KMESF) at 10 µM; 0.38% of 220,000 active; in the data active = fluorescence above about 47
RGS4-Gao reg: modulators of RGS4 binding to Galphao, primary screen, biochemical, multiplexed bead flow cytometry; Guanine nucleotide-binding protein G(o) subunit alpha (Homo sapiens), P09471; actives lie on both sides; binding response (% of control), % at 10 µM; 0.33% of 220,000 active; AID 1415, 2008; in the data active = binding response below about 49% or above about 150%; inactive = in between;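 also: fluorescent Galphao activated with aluminum fluoride binding bead-coupled RGS4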
Target sequence (P09471 whole entry, looked up): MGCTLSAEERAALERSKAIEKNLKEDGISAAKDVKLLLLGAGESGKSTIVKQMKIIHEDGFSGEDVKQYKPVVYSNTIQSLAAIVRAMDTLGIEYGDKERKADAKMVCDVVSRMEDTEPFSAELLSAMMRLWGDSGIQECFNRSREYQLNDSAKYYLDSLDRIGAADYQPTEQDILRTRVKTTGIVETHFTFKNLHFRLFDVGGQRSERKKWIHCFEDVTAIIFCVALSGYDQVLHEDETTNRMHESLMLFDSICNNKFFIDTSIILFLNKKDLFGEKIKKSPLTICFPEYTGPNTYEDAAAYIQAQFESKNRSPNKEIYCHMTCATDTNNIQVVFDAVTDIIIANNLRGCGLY
RGS7-Gao: RGS7-Galphao binding modulators, primary screen, biochemical, multiplexed bead flow cytometry | Guanine nucleotide-binding protein G(o) subunit alpha (Homo sapiens), P09471 | actives lie on both sides | binding response (% of control), % at 10 µM | 0.35% of 220,000 active | AID 1439, 2008; in the data active = binding response below about 49% or above about 150%; inconclusive = no clear call, values can overlap the other calls; inactive = in between;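 also: fluorescent Galphao held in activated GDP-AlF4 state binding bead-coupled RGS7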
RGS16-Gao: modulators of RGS16 binding to Galphao, primary screen, biochemical, human proteins, multiplexed bead flow cytometry; Regulator of G-protein signaling 16 (Homo sapiens) + Guanine nucleotide-binding protein …; bead-based flow cytometry RGS16-Galphao binding, fluorescence; actives lie on both sides; binding response (% of control), % at 10 µM; 0.38% of 220,000 active;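 also: Galphao activated by GDP with aluminum fluoride before binding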
RGS8-Gao: RGS8-Galphao binding modulators, primary screen, biochemical, multiplexed bead flow cytometry | Guanine nucleotide-binding protein G(o) subunit alpha (Homo sapiens), P09471 | response (percent of control binding), % at 10 µM | 0.34% of 220,000 active | actives lie on both sides; in the data active = response below about 60% or above about 140%; inactive = in between;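 also: Galphao activated as the GDP aluminium fluoride complex binding bead-coupled RGS8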
GSH bead fluor: compound fluorescence on glutathione beads, profiling panel, artefact control, biophysical, 488/530 nm, flow cytometry; GSH beads flow cytometry, compound fluorescence 488/530 nm; stronger effect = higher value; 0.25% of 190,000 active; fluorescence (KMESF) at 10 µM; in the data active = fluorescence above about 89;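 also: glutathione beads carrying GST-tagged Bcl family fusion proteins plus one bare bead set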
RGS4-Gao HTS: modulators of RGS–Galpha-o binding, primary screen, biochemical, multiplexed beads, flow cytometry, RGS4/7/8/16/19. multiplexed bead flow cytometry. 99% of 1,600 active. RGS4–Galpha-o binding response, % at 10 µM. shares compounds with RGS16-Gao;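 also: fluorescently labeled Galpha-o bound to GDP with aluminium fluoride binding biotinylated RGS beads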
Target sequence (P09471 whole entry, looked up): as above
Target sequence (P49798 whole entry, looked up): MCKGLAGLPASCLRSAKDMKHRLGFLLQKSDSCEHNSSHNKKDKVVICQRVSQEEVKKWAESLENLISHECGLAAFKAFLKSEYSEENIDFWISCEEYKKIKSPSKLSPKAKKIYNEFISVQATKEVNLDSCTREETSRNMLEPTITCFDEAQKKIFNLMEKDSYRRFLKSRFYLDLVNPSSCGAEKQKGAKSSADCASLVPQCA
Avidin counter: disruption of biotin probe capture by avidin, counter-screen for RGS protein interaction modulators, biochemical, flow cytometry, bead-based | shares compounds with RGS16-Gao | streptavidin beads, fluorescein-biotin binding | inhibition, % at 10 µM | 1,700 tested, under 10 active;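 active = inhibition above 50%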;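 also: median green fluorescence of gated singlet beads compared with DMSO control wells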
RGS8-Gao confirm: RGS8-Galphao binding modulators, confirmation, biochemical, multiplexed bead flow cytometry, single concentration | AID 1836, 2009 | bead-based flow cytometry RGS8-Galphao binding, fluorescence; actives lie on both sides | binding response (% of control), % at 10 µM | shares compounds with RGS16-Gao | 3% of 1,700 active; in the data active = binding response below about 72% or above about 130%; inactive = in between;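 also: Galphao activated as GDP AlF4 complex before binding bead RGS8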
RGS7-Gao single: RGS7-Galphao binding modulators, confirmation, biochemical, multiplexed bead flow cytometry, single concentration | shares compounds with RGS16-Gao | bead-based flow cytometry RGS7-Galphao binding; actives lie on both sides | response (percent of control binding), % at 10 µM | 7.8% of 1,700 active; in the data active = response below about 75% or above about 130%; inactive = in between;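 also: fluorescent Galphao activated with GDP and aluminum fluoride binding bead-coupled RGS7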
RGS16-Gao conf: modulators of RGS16-Galphao protein binding, confirmation, biochemical, single concentration, multiplexed bead flow cytometry | bead-based flow cytometry; actives lie on both sides | 4% of 1,700 active | shares compounds with RGS16-Gao | response (% of control binding), % at 10 µM; in the data active = response below about 74% or above about 130%; inactive = in between;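 also: Galphao activated as the GDP aluminium fluoride complex binding bead-coupled RGS16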
RGS4-Gao confirm: modulators of RGS4-Galphao protein binding, confirmation, biochemical, single concentration, multiplexed bead flow cytometry. actives lie on both sides. binding response (% of control), % at 10 µM. shares compounds with RGS16-Gao. 4% of 1,700 active; in the data active = binding response below about 74% or above about 130%; inactive = in between
RGS19-Gao conf: regulators of RGS19-Galphao binding, confirmation, biochemical, single point, multiplexed bead flow cytometry; shares compounds with RGS16-Gao; bead-based flow cytometry RGS19-Galphao binding; actives lie on both sides; response (percent of control binding), % at 10 µM; 5% of 1,700 active; AID 1841, 2009; in the data active = response below about 50% or above about 160%; inactive = in between
A number is an active result; - = inactive; ? = inconclusive; . = no result given; [ ] = remark or other dose. Most compounds without a hit are left out; they make up all but 1.2% or so of the library. Unless noted, no rule for the calls is given here.

SMILES	Avidin bead fluor	RGS4-Gao reg	RGS7-Gao	RGS16-Gao	RGS8-Gao	GSH bead fluor	RGS4-Gao HTS	Avidin counter	RGS8-Gao confirm	RGS7-Gao single	RGS16-Gao conf	RGS4-Gao confirm	RGS19-Gao conf
N#Cc1c(-c2ccccc2)nc(SCC(=O)N2c3ccccc3Sc3ccccc32)[nH]c1=O	-	-	?	-	-	.	.	.	.	.	.	.	.
C=CCNC(=O)NC(=O)COC(=O)c1ccccc1Sc1ccc(C(F)(F)F)cc1[N+](=O)[O-]	-	-	-	184.1[activator]	-	-	106.1	-	-	-	-	-	-
O=C(Nc1cccc(Cl)c1)NC1(C(=O)NCc2cccs2)CCCCC1	138	-	232[activator]	-	-	-	115	-	-	-	-	-	-
O=C(O)c1cc(C(F)(F)F)nc2c(C(F)(F)F)cccc12	-	-	174[activator]	-	-	-	143	.	.	.	.	.	.
CC(=O)NC(=S)Nc1ccc(NC(=O)COc2ccc(Cl)cc2Cl)cc1	78	150[activator]	184[activator]	-	-	-	.	-	-	-	-	-	-
CCCOC(=S)NC(=O)c1sc2ccccc2c1Cl	.	.	.	.	.	-	.	-	-	-	-	-	-
COc1cc(C)ccc1OCCOCCOc1ccccc1[N+](=O)[O-]	-	-	-	-	-	-	.	.	.	.	.	.	.
Cc1[nH]n(-c2ccccc2)c(=O)c1C=Nc1ccc(S(=O)(=O)N=C(N)N)cc1	-	-	?	-	-	.	.	.	.	.	.	.	.
O=C(Nc1ccccc1N1CCCCC1)c1cccs1	-	-	-	-	-	-	.	.	.	.	.	.	.
Cc1sc2ncnc(NCc3ccccc3)c2c1C	-	-	-	-	-	-	.	.	.	.	.	.	.
CC(C)OP(=O)(OC(C)C)C(Nc1ccccc1)c1cccnc1 (stereo not drawn)	-	-	?	-	-	.	.	.	.	.	.	.	.
Cc1ccnc2nc(C(=O)Nc3ccc(S(=O)(=O)N4CCCC4)cc3)nn12	-	-	?	-	-	.	.	.	.	.	.	.	.
COc1ccc(OCC(=O)N2CCN(c3nnc(-c4ccccc4)c4ccccc34)CC2)cc1	-	12	15	8.3	22	-	.	-	-	-	-	-	-
COc1c(Br)cc(C(N)=O)cc1OCc1ccccc1	-	-	-	-1.3	-	-	77	-	-	-	-	-	-
C[C@H](NC(=O)c1nc[nH]c1C(=O)N[C@H](C)c1ccccc1)C(=O)OC(C)(C)C	-	25.4	16.8	15.8	20.6	-	.	-	-	-	-	-	-
Cc1nnc(SCC(=O)NC(=O)NCc2ccco2)s1	-	-	?	-	-	-	.	.	.	.	.	.	.
O=C(C[n+]1ccc(-c2nnc3n2CCC3)cc1)c1ccc(Cl)c(Cl)c1	-	-	.	-	-	-	.	-	-	-	-	-	-
COc1nc(-c2ccccc2)cc(-c2ccccc2)n1	260	-	207[activator]	-	-	-	133	-	-	-	-	-	-
CC#CC[N+](C)(C)CCCCCCCCCC	47	170[activator]	?	-	-	.	.	-	-	-	-	-	-
Clc1ccc(N/N=C/c2ccncc2)cc1Cl	-	-	-	199[activator]	-	-	109	-	-	-	-	-	-
O=C(Nc1ccc(Br)cc1)N1CCCCC1	-	-	-	-	-	-	.	.	.	.	.	.	.
COc1ccc(S(=O)(=O)N(CC(=O)N2CCOCC2)Cc2ccccc2)cc1	230	-	217[activator]	-	-	-	119	-	-	-	-	-	-
Cc1ccc(NC(=O)c2ccc(Cl)cc2Cl)cc1O	-	-	?	-	-	.	.	.	.	.	.	.	.
CC(C)c1cc(C(=O)O)c2cnn(C(C)C)c2n1	-	-	?	-	-	.	.	.	.	.	.	.	.
NS(=O)(=O)c1ccc(CCNC(=O)COC(=O)/C=C/c2ccccc2Cl)cc1	-	-	-	-	-	-	.	.	.	.	.	.	.
SMILES	Avidin bead fluor	RGS4-Gao reg	RGS7-Gao	RGS16-Gao	RGS8-Gao	GSH bead fluor	RGS4-Gao HTS	Avidin counter	RGS8-Gao confirm	RGS7-Gao single	RGS16-Gao conf	RGS4-Gao confirm	RGS19-Gao conf
O=C(NCCC1=CCCCC1)c1ccc(Cl)cc1	-	-	-	-	-	-	.	.	.	.	.	.	.
Cc1ccc(C(=O)Nc2cc3ccccc3oc2=O)cc1	-	-	-	-	-	-	.	.	.	.	.	.	.
O=C(CN1C(=O)NC2(CCCC2)C1=O)Nc1nc(-c2ccc(F)cc2)cs1	-	-	-	-	-	-	.	.	.	.	.	.	.
COc1cc(/C=N/Nc2nc(C)nc3c2cnn3-c2ccccc2)ccc1O	-	-	-	-	-	-	.	.	.	.	.	.	.
O=C(N/N=C/c1cn(-c2ccccc2)nc1-c1cccnc1)c1cccnc1	62	-	174.1[activator]	-	-	-	112.0	-	-	-	-	-	-
Cc1cc(-n2c(=O)c(C#N)cc3c(=O)n4ccccc4nc32)no1	-	-	-	-3.0	-	-	88.5	.	.	.	.	.	.
Cc1nn(C)c(C(=O)N/N=C/c2ccc(Br)cc2)c1Cl	-	46	40	-	58	-	.	-	-	-	-	-	-
CCC(CC)NC(=O)c1cccc([N+](=O)[O-])c1C	-	-	-	237[activator]	-	-	116	-	-	-	-	-	-

Assay outcomes as filed in PubChem.
